{
  "source": "PubChem BioAssay AID504882",
  "about": "(Broad Institute, 2011)",
  "note": "The whole screen tested about 1,200 compounds, of which about 290 (24%) were called active. Not shown: some 9% with an inconclusive outcome. Only a sample is shown. Entries with a potency or affinity are not part of this list. Unmarked numbers belong to inactive results. No rule for the calls is given here.",
  "data": [
    {"test": "cytotoxicity in EBV lymphoblastoid cells, dose response, cytotoxicity control, cell-based, plate reader, cherry-picks, set 2 (AID 504882);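 also: 0% = neutral control wells and -100% = positive control wells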", "conditions": "EBV lymphoblastoid cells (LCL) viability; series mostly up to 19.5 µM; activity change, negative = cytotoxicity: at the top concentration", "units": {"activity change, negative = cytotoxicity": "%"}, "values": [
      {"smiles": "O=C(N/N=C(/CC(=O)c1cccs1)C(F)(F)F)c1ccc(O)cc1", "activity change, negative = cytotoxicity": 18.3},
      {"smiles": "CCC(C)[C@H](NC(=O)NCc1cccnc1)C(=O)OC", "note": "(some centres undefined)", "activity change, negative = cytotoxicity": 11.4},
      {"smiles": "Cc1cccc(C)c1NC(=O)CN(C)C(=O)c1ccc(-c2cccc(C(F)(F)F)c2)o1", "activity change, negative = cytotoxicity": 25.4},
      {"smiles": "O=C(CN1C(=O)c2ccccc2S1(=O)=O)c1ccc(F)c(F)c1", "activity change, negative = cytotoxicity": 15.6},
      {"smiles": "COc1ccc(-n2c(SCC(=O)Nc3ccc4c(c3)OCO4)nc3c(c2=O)SCC3)cc1", "activity change, negative = cytotoxicity": 16.8},
      {"smiles": "Cc1ccnc(NC(=O)CCC(=O)c2cccs2)c1", "activity change, negative = cytotoxicity": -9.24},
      {"smiles": "COc1ccc(C(=O)Nn2c(SCC(=O)NC3CCCCC3)nc3ccccc3c2=O)cc1", "activity change, negative = cytotoxicity": -5.87},
      {"smiles": "NC(=O)CC(NC(=O)c1ccccc1)c1ccc(NC2CCN(Cc3ccccc3)CC2)c([N+](=O)[O-])c1", "note": "(centres undefined)", "activity change, negative = cytotoxicity": 18.1},
      {"smiles": "Cc1cccc(Cn2cc(SCC(=O)Nc3nccs3)c3ccccc32)c1", "activity change, negative = cytotoxicity": -0.243},
      {"smiles": "COC(=O)c1c(O)ccc(Oc2ccccc2)c1C(=O)OC", "activity change, negative = cytotoxicity": 5.36},
      {"smiles": "COc1ccc2oc(C(=O)NCCc3ccccc3)c(C)c2c1", "activity change, negative = cytotoxicity": -3.62},
      {"smiles": "COc1ccc(-n2c(SCC(=O)Nc3cc(C)on3)nc3c(c2=O)SCC3)cc1", "activity change, negative = cytotoxicity": 17.6},
      {"smiles": "Cc1ccc(-n2ccc(=O)c(C(=O)Nc3ccc(S(=O)(=O)N4CCOCC4)cc3)n2)cc1", "activity change, negative = cytotoxicity": 17.9},
      {"smiles": "O=C1c2ccccc2C(Nc2cccnc2)N1Cc1ccccc1", "note": "(centres undefined)", "activity change, negative = cytotoxicity": 22.9},
      {"smiles": "COc1cc(/C=N/NC(=O)c2cccc(S(=O)(=O)N3CCOCC3)c2)cc(OC)c1O", "activity change, negative = cytotoxicity": 21.9},
      {"smiles": "COc1cc(C(=S)N2CCOCC2)cc(OC)c1OC(=O)c1ccc(F)cc1", "activity change, negative = cytotoxicity": 24.8},
      {"smiles": "O=C(NOCc1ccccc1)c1ccc(Cl)cc1Cl", "activity change, negative = cytotoxicity": -4.17},
      {"smiles": "C[C@H]1C[C@H]2[C@@H]3CCC4=CC(=O)C=C[C@]4(C)[C@@]3(F)[C@@H](O)C[C@]2(C)[C@@]1(O)C(=O)CO", "activity change, negative = cytotoxicity": 22.7},
      {"smiles": "CC1CCC(NC(=O)CC2Oc3ccccc3NC2=O)CC1", "note": "(centres undefined)", "activity change, negative = cytotoxicity": 5.69},
      {"smiles": "O=C1CN(C(=O)c2ccc(F)c(S(=O)(=O)N3CCOCC3)c2)c2ccccc2N1", "activity change, negative = cytotoxicity": 14.2},
      {"smiles": "CC(C)c1nnc(NC(=O)c2ccc(N3C(=O)CCC3=O)cc2)s1", "activity change, negative = cytotoxicity": 18},
      {"smiles": "COc1cc2c(cc1OC)-c1cc(Nc3ccc4c(c3)OCCO4)nc(=O)n1CC2", "activity change, negative = cytotoxicity": 19.9},
      {"smiles": "CCCC(=O)NCCCc1nc2ccccc2[nH]1", "activity change, negative = cytotoxicity": -0.384},
      {"smiles": "COc1cccc(C(=O)Nc2nc3ccccc3[nH]2)c1", "activity change, negative = cytotoxicity": -12.2},
      {"smiles": "COc1ccccc1C=NN=Cc1ccccc1O", "activity change, negative = cytotoxicity": 28.7},
      {"smiles": "CCc1ccc(-c2nnn(CCC(=O)OC)n2)cc1", "activity change, negative = cytotoxicity": 13.5},
      {"smiles": "COc1cccc(C(=O)CC(=O)C(=O)Nc2ccc(C)cc2Cl)c1", "activity change, negative = cytotoxicity": -18.2},
      {"smiles": "CCc1ccc(/C=C/C(=O)C2C(=O)c3ccccc3C2=O)cc1", "activity change, negative = cytotoxicity": -11.9},
      {"smiles": "O=C(OCc1ccccc1F)c1cc2ccccc2cc1O", "activity change, negative = cytotoxicity": 12.3},
      {"smiles": "CCS(=O)(=O)c1nnnn1-c1ccccc1S(C)(=O)=O", "activity change, negative = cytotoxicity": -2.8},
      {"smiles": "C[C@H](NC(=O)N1CCn2c1nc1ccccc12)C(=O)NCC1CCCO1", "note": "(some centres undefined)", "activity change, negative = cytotoxicity": 25.5},
      {"smiles": "CCOC(=O)c1ccc(NC(=S)N2CCSC2c2ccc(OC)cc2)cc1", "note": "(centres undefined)", "activity change, negative = cytotoxicity": 6.17},
      {"smiles": "COC(=O)c1[nH]c2cccc(C)c2c1NC(=O)CN1CCCc2ccccc21", "activity change, negative = cytotoxicity": 11.1},
      {"smiles": "CC(C)(C)c1nc2c(s1)CCc1onc(-c3ccc(Br)cc3)c1-2", "activity change, negative = cytotoxicity": 7.52},
      {"smiles": "Cc1nc2sc(C(N)=O)c(N)c2c2c1CCCC2", "activity change, negative = cytotoxicity": 8.1},
      {"smiles": "O=C(Nc1ccc(Cl)cc1)c1ccco1", "activity change, negative = cytotoxicity": 1.44},
      {"smiles": "O=C(Nc1ccc2c(c1)nc1n2CCSC1)c1ccco1", "activity change, negative = cytotoxicity": -6.4},
      {"smiles": "CCOC(=O)C1=C(O)/C(=C/c2ccc(CNC(=O)C(=O)Nc3ccc(C)cc3)o2)N=C1C", "activity change, negative = cytotoxicity": 51},
      {"smiles": "Nc1cc(=O)[nH]c(SCCSc2cc(Cl)ccc2Cl)n1", "activity change, negative = cytotoxicity": 12.4},
      {"smiles": "CC(C)(C)c1cc(C(=O)NNC(=O)Nc2cccc(Cl)c2)n(Cc2ccccc2)n1", "activity change, negative = cytotoxicity": -0.268},
      {"smiles": "CC(=O)O[C@]1(C(C)=O)CC[C@H]2[C@@H]3C=C(C)C4=CC(=O)CC[C@@H]4[C@H]3CC[C@@]21C", "activity change, negative = cytotoxicity": 1.64},
      {"smiles": "O=C(O)c1ccccc1Nc1cccc(OCc2ccc3ccccc3n2)c1", "activity change, negative = cytotoxicity": -17.2},
      {"smiles": "c1ccc2c3c([nH]c2c1)C(C1CCCCC1)N(Cc1ncc[nH]1)CC3", "note": "(centres undefined)", "activity change, negative = cytotoxicity": 13.2},
      {"smiles": "Brc1ccc(-c2csc(N3CCCCCC3)n2)cc1", "activity change, negative = cytotoxicity": 18.1},
      {"smiles": "O=C1c2ccccc2C(Nc2ccc(Cl)cc2)N1CCN1CCOCC1", "note": "(centres undefined)", "activity change, negative = cytotoxicity": 8.15},
      {"smiles": "COc1cc(/C=C2\\SC(=S)N(NC(=O)c3ccncc3)C2=O)ccc1O", "activity change, negative = cytotoxicity": -1.11},
      {"smiles": "CCc1nnc(NC(=O)c2cc(S(=O)(=O)N3CCN(CC)CC3)ccc2Cl)s1", "activity change, negative = cytotoxicity": 3.73},
      {"smiles": "COc1cc2c(=O)n(CC3CCCO3)c(=O)n(CC(=O)Nc3cccc(Cl)c3)c2cc1OC", "note": "(centres undefined)", "activity change, negative = cytotoxicity": 18.9},
      {"smiles": "COc1ccc(NC(=O)N(CCN2CCCC2)Cc2cc3cc(OC)c(OC)cc3[nH]c2=O)cc1", "activity change, negative = cytotoxicity": 5.63},
      {"smiles": "Cc1cccc(C)c1NC(=O)CN(C)CC(=O)Nc1ccccc1Oc1ccccc1", "activity change, negative = cytotoxicity": 11.5},
      {"smiles": "Cc1ccc(C(=O)Nc2ccc3ncccc3c2)cc1", "activity change, negative = cytotoxicity": 21.2},
      {"smiles": "O=C(O)c1c2c(nc3ccccc13)/C(=C/c1ccc(O)cc1)CC2", "activity change, negative = cytotoxicity": 10},
      {"smiles": "CSc1nc(C)cc(C)c1C#N", "activity change, negative = cytotoxicity": 3.6},
      {"smiles": "CC1(C)CN(Cc2ccccc2)C(=O)[C@H]1CC(=O)Nc1ccccc1", "activity change, negative = cytotoxicity": 2.36}
    ]}
  ]
}
